Reference: PubChem BioAssay (EPA / NIEHS)
Records with an inconclusive call do not appear. Calls of active or inactive are those of the source. How the source made its calls, unless noted: active means hit-call score of the fitted dose curve at least 0.9, where 1 is the maximum; inactive means score below 0.9.

What was measured:
[1] = molecular target: Paired box protein Pax-6 (Homo sapiens) (UniProt P26367); test: ATG_Pax6_CIS: Attagene CIS-FACTORIAL HepG2 Assay for human Paired Box 6 (PAX6) (AID 2282956); conditions: HepG2 CIS-FACTORIAL PAX6 reporter transcription, RNA readout; actives raise or lower the signal
Chain of Paired box protein Pax-6 (Homo sapiens) (P26367 whole entry, looked up): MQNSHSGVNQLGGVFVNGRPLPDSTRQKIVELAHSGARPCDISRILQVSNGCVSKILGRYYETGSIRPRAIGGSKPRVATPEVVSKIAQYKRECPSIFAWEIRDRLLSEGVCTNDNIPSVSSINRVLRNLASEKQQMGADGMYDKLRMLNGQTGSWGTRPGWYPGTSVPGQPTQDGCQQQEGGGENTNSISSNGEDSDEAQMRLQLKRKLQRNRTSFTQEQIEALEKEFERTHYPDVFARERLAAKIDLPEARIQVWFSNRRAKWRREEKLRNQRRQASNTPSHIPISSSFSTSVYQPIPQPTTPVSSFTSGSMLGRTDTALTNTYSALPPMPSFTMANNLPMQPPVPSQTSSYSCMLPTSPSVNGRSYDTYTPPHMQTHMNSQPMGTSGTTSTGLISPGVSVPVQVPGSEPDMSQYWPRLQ
Method in brief: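 Readout: reporter transcript fluorescence after RT-PCR and capillary electrophoresis. Cells: HepG2, transiently transfected with cis-regulated MRTUs. Exposure 24 h. Gain or loss of signal fitted bidirectionally relative to DMSO.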

[2] = ATG_Sox_CIS: Attagene CIS-FACTORIAL HepG2 Assay for human SRY-box transcription factor (SOX) (AID 2282960); conditions: HepG2 Attagene cis-factorial SOX reporter, mRNA; actives raise or lower the signal
Method in brief: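 HepG2 cells transiently transfected with multiple cis-regulated reporter units, then dosed for 24 h. Reporter mRNA quantified by RT-PCR, fluorescent labelling, HpaI digestion and capillary electrophoresis; bidirectional fit versus DMSO.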

[3] = molecular target: Transcription factor Sp1 (Homo sapiens) (UniProt P08047); test: ATG_Sp1_CIS: Attagene CIS-FACTORIAL HepG2 Assay for human Specificity Protein 1 (Sp1) (AID 2282961); conditions: HepG2 Sp1 cis-reporter transcription, actives raise or lower the signal
Chain of Transcription factor Sp1 (Homo sapiens) (P08047 whole entry, looked up): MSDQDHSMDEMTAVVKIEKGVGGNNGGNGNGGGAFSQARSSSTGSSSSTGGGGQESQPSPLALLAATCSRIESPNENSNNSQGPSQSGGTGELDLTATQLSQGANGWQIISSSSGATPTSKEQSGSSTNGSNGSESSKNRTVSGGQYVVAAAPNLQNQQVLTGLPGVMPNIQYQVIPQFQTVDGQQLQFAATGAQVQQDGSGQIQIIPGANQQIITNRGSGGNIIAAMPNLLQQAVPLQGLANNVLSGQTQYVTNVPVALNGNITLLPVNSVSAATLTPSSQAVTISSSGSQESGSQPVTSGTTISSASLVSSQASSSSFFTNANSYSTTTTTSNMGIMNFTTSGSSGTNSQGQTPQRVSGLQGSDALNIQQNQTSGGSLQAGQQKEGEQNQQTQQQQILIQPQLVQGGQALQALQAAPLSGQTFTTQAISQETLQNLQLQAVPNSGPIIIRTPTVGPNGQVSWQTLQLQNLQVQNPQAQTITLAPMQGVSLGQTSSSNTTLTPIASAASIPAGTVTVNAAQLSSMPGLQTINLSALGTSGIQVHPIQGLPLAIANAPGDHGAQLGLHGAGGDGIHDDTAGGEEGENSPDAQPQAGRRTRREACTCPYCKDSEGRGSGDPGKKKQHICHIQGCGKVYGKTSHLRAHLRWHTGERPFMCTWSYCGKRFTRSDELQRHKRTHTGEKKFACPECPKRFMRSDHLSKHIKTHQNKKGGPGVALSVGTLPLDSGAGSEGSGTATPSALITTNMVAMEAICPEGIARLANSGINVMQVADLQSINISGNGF
Method in brief: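 HepG2 cells transiently transfected with multiplexed cis-regulated reporter constructs, chemical exposure 24 h. Reporter mRNA quantified by RT-PCR with capillary electrophoresis; bidirectional fit relative to DMSO.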

[4] = ATG_SREBP_CIS: Attagene CIS-FACTORIAL HepG2 Assay for human Sterol Regulatory Element Binding (SREBP) (AID 2282962); conditions: HepG2 Attagene cis-factorial SREBP reporter, mRNA; actives raise or lower the signal
Method in brief: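 Readout: fluorescent reporter-transcript peaks resolved by capillary electrophoresis after RT-PCR. Cells were human HepG2 carrying transfected cis-promoter reporter constructs, dosed for 24 h. Gain or loss of signal was fitted against DMSO controls.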

[5] = molecular target: Signal transducer and activator of transcription 3 (Homo sapiens) (UniProt P40763); test: ATG_STAT3_CIS: Attagene CIS-FACTORIAL HepG2 Assay for human Signal Transducer and Activator of Transcription 3 (STAT3) (AID 2282963); conditions: HepG2, Attagene cis-factorial STAT3 reporter transcription; actives raise or lower the signal
Chain of Signal transducer and activator of transcription 3 (Homo sapiens) (P40763 whole entry, looked up): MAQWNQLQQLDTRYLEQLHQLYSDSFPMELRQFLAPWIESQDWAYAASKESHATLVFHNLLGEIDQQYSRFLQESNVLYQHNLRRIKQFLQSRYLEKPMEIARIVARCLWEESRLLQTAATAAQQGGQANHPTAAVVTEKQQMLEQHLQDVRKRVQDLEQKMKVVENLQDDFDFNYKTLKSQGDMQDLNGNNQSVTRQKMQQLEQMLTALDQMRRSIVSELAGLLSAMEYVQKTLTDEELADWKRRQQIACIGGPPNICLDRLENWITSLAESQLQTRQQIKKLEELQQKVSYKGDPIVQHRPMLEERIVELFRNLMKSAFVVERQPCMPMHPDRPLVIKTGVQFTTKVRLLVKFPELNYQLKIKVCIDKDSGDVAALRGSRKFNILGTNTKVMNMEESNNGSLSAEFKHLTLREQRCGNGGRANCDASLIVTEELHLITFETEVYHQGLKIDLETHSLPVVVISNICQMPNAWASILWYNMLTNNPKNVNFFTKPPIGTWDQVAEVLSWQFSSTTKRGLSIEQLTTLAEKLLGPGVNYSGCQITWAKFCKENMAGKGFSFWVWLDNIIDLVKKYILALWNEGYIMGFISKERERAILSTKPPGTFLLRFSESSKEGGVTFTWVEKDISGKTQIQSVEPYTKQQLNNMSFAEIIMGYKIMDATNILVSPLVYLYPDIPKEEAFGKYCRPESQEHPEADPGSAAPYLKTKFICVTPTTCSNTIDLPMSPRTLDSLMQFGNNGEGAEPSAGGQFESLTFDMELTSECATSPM
Method in brief: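 Cis-factorial format: endogenous transcription factors in HepG2 drive transfected reporter units. After 24 h treatment, reporter RNA was reverse-transcribed, amplified, FAM-labelled and HpaI-digested before CE analysis; activity scored in both directions against DMSO.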

[6] = ATG_TA_CIS: Attagene CIS-FACTORIAL HepG2 Assay for human TA Basal Promoter (AID 2282964); conditions: HepG2 Attagene CIS-factorial TA basal promoter reporter; actives raise or lower the signal
Method in brief: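 Background internal-marker endpoint from a 52-component HepG2 cis-reporter panel. Cells treated 24 h; reporter transcripts quantified via RT-PCR and CE fluorescence against DMSO baseline.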

[7] = ATG_TCF_b_cat_CIS: Attagene CIS-FACTORIAL HepG2 Assay for human T-Cell-Factor with beta-catenin (TCF/b-cat) (AID 2282965); conditions: HepG2 TCF/beta-catenin cis-reporter transcription, actives raise or lower the signal
Method in brief: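 Endogenous transcription factor activity is captured through cis-promoter reporter constructs transiently introduced into human HepG2 liver cells. Induced reporter mRNA is measured after 24 h and fitted bidirectionally relative to DMSO.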

[8] = ATG_TAL_CIS: Attagene CIS-FACTORIAL HepG2 Assay for human TAL Basal Promoter (AID 2282966); conditions: HepG2 Attagene cis-factorial TAL promoter reporter; actives raise or lower the signal;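 further: background control endpoint measuring basal TAL promoter reporter mRNA not a specific factor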
Method in brief: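 Endogenous transcription-factor activity is sensed in HepG2 cells through transfected cis-promoter reporter constructs. After 24 h dosing, reporter transcripts are quantified by RT-PCR and capillary electrophoresis. Gain or loss of signal is fitted relative to DMSO.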

[9] = ATG_TGFb_CIS: Attagene CIS-FACTORIAL HepG2 Assay for human Transforming Growth Factor (TGF) (AID 2282967); conditions: HepG2 Attagene CIS TGFb reporter, mRNA transcription; actives raise or lower the signal
Method in brief: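 Liver HepG2 line, cis-factorial reporter panel, 24 h dosing. Quantitation: RT-PCR products labeled with 6-FAM, cut with HpaI, resolved by capillary electrophoresis; DMSO-referenced bidirectional analysis.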

[10] = ATG_VDRE_CIS: Attagene CIS-FACTORIAL HepG2 Assay for human Vitamin D Receptor Element (VDRE) (AID 2282968); conditions: HepG2 VDRE cis-reporter transcription, actives raise or lower the signal
Method in brief: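 Measures endogenous factor activity through cis-element-driven reporter transcripts in transiently transfected HepG2. Cells are treated 24 h; reporter mRNA is quantified by RT-PCR and capillary electrophoresis; fitting is bidirectional.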

[11] = molecular target: Estrogen receptor (Homo sapiens) (UniProt P03372); test: ATG_ERa_TRANS: Attagene TRANS-FACTORIAL HepG2 Assay for human Estrogen Receptor alpha (ERa) (AID 2282970; active means hit-call score of the fitted dose curve at least 0.9, where 1 is the maximum); conditions: HepG2 Attagene TRANS ERa GAL4 reporter, mRNA
Chain of Estrogen receptor (Homo sapiens) (P03372 whole entry, looked up, the tested form may be a part): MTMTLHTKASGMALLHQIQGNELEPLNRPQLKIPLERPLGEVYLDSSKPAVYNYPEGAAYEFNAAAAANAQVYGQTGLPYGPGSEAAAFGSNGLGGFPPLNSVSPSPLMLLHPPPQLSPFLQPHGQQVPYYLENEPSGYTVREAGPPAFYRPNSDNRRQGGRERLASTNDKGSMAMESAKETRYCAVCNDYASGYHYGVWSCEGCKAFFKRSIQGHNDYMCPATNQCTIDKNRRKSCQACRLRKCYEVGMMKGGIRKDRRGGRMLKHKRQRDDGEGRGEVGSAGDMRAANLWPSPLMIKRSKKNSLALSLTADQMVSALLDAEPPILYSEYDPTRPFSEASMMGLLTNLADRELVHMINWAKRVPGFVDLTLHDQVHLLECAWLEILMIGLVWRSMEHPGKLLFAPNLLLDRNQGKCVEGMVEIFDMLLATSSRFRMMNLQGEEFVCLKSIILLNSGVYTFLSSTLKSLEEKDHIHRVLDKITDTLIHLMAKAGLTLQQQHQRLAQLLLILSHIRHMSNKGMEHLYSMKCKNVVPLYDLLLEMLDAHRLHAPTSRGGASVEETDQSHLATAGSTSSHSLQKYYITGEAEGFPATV
Method in brief: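 Transfected HepG2 cells carrying GAL4-UAS-driven reporter units were dosed for 24 hours. Total RNA was reverse-transcribed, reporter sequences PCR-amplified, FAM-labelled, HpaI-digested and resolved by capillary electrophoresis. Increases over DMSO control defined activity.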

[12] = molecular target: X-box-binding protein 1 (Homo sapiens) (UniProt P17861); test: ATG_Xbp1_CIS: Attagene CIS-FACTORIAL HepG2 Assay for human X-box Binding Protein 1 (XBP1) (AID 2282972); conditions: HepG2 XBP1 cis-element reporter, Attagene multiplex; actives raise or lower the signal
Chain of X-box-binding protein 1 (Homo sapiens) (P17861 whole entry, looked up, the tested form may be a part): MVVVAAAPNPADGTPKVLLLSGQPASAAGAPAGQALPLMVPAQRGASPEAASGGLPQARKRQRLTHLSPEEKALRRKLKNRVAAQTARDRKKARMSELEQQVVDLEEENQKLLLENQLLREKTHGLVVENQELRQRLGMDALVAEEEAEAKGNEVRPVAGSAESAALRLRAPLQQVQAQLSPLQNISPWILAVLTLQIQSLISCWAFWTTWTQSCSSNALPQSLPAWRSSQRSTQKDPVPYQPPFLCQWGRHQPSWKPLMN
Method in brief: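 Read-out: fluorescent reporter mRNA fragments resolved by capillary electrophoresis after RT-PCR. Human HepG2 liver cells carried transfected cis-promoter reporter units and were exposed to chemicals for 24 hours. Gain or loss of signal fitted relative to DMSO baseline.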

[13] = ATG_GAL4_TRANS: Attagene TRANS-FACTORIAL HepG2 Assay for GAL4 (Internal Marker) (AID 2282976; active means hit-call score of the fitted dose curve at least 0.9, where 1 is the maximum); conditions: HepG2 Attagene TRANS GAL4 internal marker reporter
Method in brief: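 Fluorescence from capillary electrophoresis of labelled RT-PCR products quantifies reporter mRNA induction after 24 h dosing of HepG2 cells carrying transfected GAL4-UAS reporter transcription units. Vehicle DMSO serves as baseline.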

[14] = molecular target: Estrogen-related receptor gamma (Homo sapiens) (UniProt P62508); test: ATG_ERRg_TRANS: Attagene TRANS-FACTORIAL HepG2 Assay for human Estrogen-Related Receptor gamma (ERRg) (AID 2282977; active means hit-call score of the fitted dose curve at least 0.9, where 1 is the maximum;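 further: hits increase reporter signal over DMSO so potencies reflect activators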); conditions: HepG2 Attagene TRANS reporter, ERRg transactivation
Chain of Estrogen-related receptor gamma (Homo sapiens) (P62508 whole entry, looked up, the tested form may be a part): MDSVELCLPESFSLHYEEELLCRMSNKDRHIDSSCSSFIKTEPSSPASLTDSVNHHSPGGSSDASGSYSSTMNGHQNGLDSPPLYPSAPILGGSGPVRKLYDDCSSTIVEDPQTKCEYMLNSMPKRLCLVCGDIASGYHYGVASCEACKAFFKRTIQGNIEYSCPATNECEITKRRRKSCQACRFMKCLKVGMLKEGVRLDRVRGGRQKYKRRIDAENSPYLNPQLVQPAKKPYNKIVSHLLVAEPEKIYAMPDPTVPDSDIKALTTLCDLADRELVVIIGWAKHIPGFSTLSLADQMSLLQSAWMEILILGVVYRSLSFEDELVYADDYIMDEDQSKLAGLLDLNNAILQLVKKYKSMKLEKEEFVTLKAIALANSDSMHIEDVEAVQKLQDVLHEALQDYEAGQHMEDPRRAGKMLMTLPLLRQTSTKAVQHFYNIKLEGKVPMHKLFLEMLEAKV
Method in brief: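 Exogenous NR-Gal4 chimera activity was assessed in HepG2 cells bearing transfected GAL4-UAS reporters. After 24 h dosing, total RNA underwent RT-PCR, fluorescent primer extension and HpaI digestion before capillary electrophoresis, with gain of signal scored against DMSO.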

[15] = ATG_RORE_CIS: Attagene CIS-FACTORIAL HepG2 Assay for human RAR-related Orphan Receptor Element (RORE) (AID 2282959); conditions: HepG2 Attagene cis-factorial RORE reporter, mRNA; actives raise or lower the signal
Method in brief: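 HepG2 cells carrying transiently transfected cis-regulated reporter units; RORE-driven reporter mRNA quantified 24 h post-dosing by RT-PCR, 6-FAM primer extension, HpaI digestion and capillary electrophoresis. Bidirectional fit versus DMSO.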

[16] = molecular target: Nuclear receptor subfamily 1 group I member 3 (Homo sapiens) (UniProt Q14994); test: ATG_CAR_TRANS: Attagene TRANS-FACTORIAL HepG2 Assay for human Constitutive Androstane Receptor (CAR) (AID 2282969; active means hit-call score of the fitted dose curve at least 0.9, where 1 is the maximum;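 further: activators raise reporter mRNA above DMSO so AC50 marks induction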); conditions: HepG2 Attagene TRANS-FACTORIAL CAR reporter
Chain of Nuclear receptor subfamily 1 group I member 3 (Homo sapiens) (Q14994 whole entry, looked up, the tested form may be a part): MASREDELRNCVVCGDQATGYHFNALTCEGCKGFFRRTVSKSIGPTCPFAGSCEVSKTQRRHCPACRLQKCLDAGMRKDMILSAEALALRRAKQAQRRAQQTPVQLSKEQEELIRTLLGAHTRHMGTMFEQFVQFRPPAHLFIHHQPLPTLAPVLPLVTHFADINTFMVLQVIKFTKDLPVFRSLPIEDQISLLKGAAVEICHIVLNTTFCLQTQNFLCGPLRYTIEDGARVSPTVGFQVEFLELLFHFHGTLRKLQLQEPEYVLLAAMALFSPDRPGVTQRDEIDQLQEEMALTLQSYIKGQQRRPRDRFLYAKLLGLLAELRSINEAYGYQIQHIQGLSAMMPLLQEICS
Method in brief: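 Signal is reporter mRNA induction relative to DMSO, measured 24 h after dosing by RT-PCR with fluorescent primer extension and capillary electrophoresis. Human HepG2 liver cells carried transiently transfected chimeric NR-Gal4/GAL4-UAS reporter constructs.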

[17] = ATG_M_19_TRANS: Attagene TRANS-FACTORIAL HepG2 Assay for M19 Transcription Factor (Internal Marker) (AID 2282974; active means hit-call score of the fitted dose curve at least 0.9, where 1 is the maximum); conditions: HepG2 Attagene TRANS-FACTORIAL M19 internal marker reporter
Method in brief: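 HepG2 transiently transfected with GAL4-UAS multiplex reporter constructs, exposed 24 h; reporter RNA quantified by RT-PCR, 6-FAM labeling, HpaI digestion and capillary electrophoresis; internal background marker fitted upward versus DMSO.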

[18] = ATG_PPRE_CIS: Attagene CIS-FACTORIAL HepG2 Assay for human Peroxisome Proliferator-activated Response Element (PPRE) (AID 2282958); conditions: HepG2 PPRE cis-element reporter, Attagene transcription factor profiling; actives raise or lower the signal
Method in brief: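 HepG2 cells are transiently transfected with multiplexed cis-promoter reporter units to report endogenous PPAR activity. After 24 h dosing, reporter mRNA is read by RT-PCR and capillary electrophoresis. Fitting is bidirectional against DMSO.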

[19] = molecular target: Steroid hormone receptor ERR1 (Homo sapiens) (UniProt P11474); test: ATG_ERRa_TRANS: Attagene TRANS-FACTORIAL HepG2 Assay for human Estrogen-Related Receptor alpha (ERRa) (AID 2282971; active means hit-call score of the fitted dose curve at least 0.9, where 1 is the maximum); conditions: HepG2 Attagene TRANS reporter, ERRa transactivation
Chain of Steroid hormone receptor ERR1 (Homo sapiens) (P11474 whole entry, looked up, the tested form may be a part): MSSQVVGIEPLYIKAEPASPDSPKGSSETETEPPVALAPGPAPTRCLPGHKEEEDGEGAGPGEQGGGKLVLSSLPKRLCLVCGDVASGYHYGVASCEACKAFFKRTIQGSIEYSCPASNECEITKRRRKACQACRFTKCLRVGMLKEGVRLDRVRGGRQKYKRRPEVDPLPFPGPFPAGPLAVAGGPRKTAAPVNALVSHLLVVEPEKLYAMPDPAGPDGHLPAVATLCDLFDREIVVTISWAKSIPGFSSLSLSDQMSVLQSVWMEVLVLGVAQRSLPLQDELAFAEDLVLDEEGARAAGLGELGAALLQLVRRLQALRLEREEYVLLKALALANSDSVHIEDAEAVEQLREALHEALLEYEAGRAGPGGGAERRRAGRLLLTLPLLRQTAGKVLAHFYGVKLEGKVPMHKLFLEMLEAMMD
Method in brief: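 HepG2 cells were transiently transfected with multiple GAL4-UAS reporter units, then dosed with compound for 24 h. Total RNA was reverse-transcribed, reporter cDNA PCR-amplified and fluorescently labelled, and fragments resolved by capillary electrophoresis; induction was compared with DMSO.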

Measured: AC50

CC(C)CCCCCCc1ccc(OCCOCCO)cc1
not listed: [15] | [16] | [17] | [18] | [19]
inactive: all other assays above

c1ccc(Oc2ccccc2)cc1
not listed: [3] | [7] | [11] | [13] | [14] | [18] | [19]
inactive: all other assays above

CCCOCCO
not listed: [11] | [14] | [15] | [18] | [19]
inactive: all other assays above

Cc1ccc(OC(=O)c2ccccc2O)cc1
not listed: [11] | [13] | [15] | [19]
inactive: all other assays above

CCC(Cl)C(Cl)C(Cl)CC(Cl)C(Cl)C(C)Cl (configuration not stated)
inactive: [1] | [15] | [2] | [4] | [5] | [6] | [7] | [8] | [12]
active: [9] 64.6 µM | [10] 3.17 µM

CC1(C)COCN1
not listed: [11] | [14] | [15] | [19]
inactive: all other assays above

O=C(CC(=O)c1ccccc1)c1ccccc1
active: [1] 100 µM | [18] 3.67 µM | [2] 100 µM | [3] 94.3 µM | [4] 67.7 µM | [12] 45.1 µM
inactive: [5] | [6] | [7] | [8] | [9] | [10]

O=C(O)c1ccc(O)cc1
not listed: [7] | [10] | [11] | [13]
inactive: all other assays above

CCOc1ccc(N=Nc2ccc(C=Cc3ccc(N=Nc4ccc(OCC)cc4)cc3S(=O)(=O)O)c(S(=O)(=O)O)c2)cc1
not listed: [11] | [13] | [14] | [15] | [19]
inactive: all other assays above
